Assay outcomes (PubChem)
D2 PAM-1: HTS Assay for Positive Allosteric Modulators of the Human D2 Dopamine Receptor: Primary Screen for Potentiators. D(2) dopamine receptor (Homo sapiens), P14416. HEK293 T-REx D2, calcium flux, EC20 dopamine potentiation. potentiation, % at 10 µM. actives 0.34% (n = 340,000);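 active = potentiation over 3 SD above the plate norm, cut at about 30% in these data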
Target sequence (P14416 whole entry, looked up): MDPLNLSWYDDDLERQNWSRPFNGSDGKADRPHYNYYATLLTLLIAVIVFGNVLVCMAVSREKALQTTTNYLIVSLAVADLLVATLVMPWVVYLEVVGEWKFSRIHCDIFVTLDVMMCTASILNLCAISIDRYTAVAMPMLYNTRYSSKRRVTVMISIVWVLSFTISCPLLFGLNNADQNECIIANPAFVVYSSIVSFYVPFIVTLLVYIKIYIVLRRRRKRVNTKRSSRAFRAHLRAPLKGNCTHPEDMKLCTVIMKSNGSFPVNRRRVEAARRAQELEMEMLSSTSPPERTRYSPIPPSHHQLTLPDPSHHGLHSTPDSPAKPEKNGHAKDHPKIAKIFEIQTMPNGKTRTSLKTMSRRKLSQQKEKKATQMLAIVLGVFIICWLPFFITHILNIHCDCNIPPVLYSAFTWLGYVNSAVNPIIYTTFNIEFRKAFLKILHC
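Tetracycline-induced Hek293 Trex D2 cells, force-coupled to calcium, loaded with no-wash calcium dye. Compound added with 180 s kinetic read for agonism, then EC20 dopamine and a further 180 s read for potentiation.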
D2 antag: HTS Assay for Allosteric Antagonists of the Human D2 Dopamine Receptor: Primary Screen for Antagonists; D(2) dopamine receptor (Homo sapiens), P14416; HEK293 TREx D2 cells, calcium flux, dopamine EC80; inhibition, % at 10 µM; actives 2% (n = 340,000); in the data active = inhibition above about 30%; inactive = below that, where a call was filed
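Dopamine at EC80 is the agonist stimulus; test compounds precede it by 180 s. Calcium flux read kinetically in a force-coupled, inducible HEK293 T-REx D2 cell line.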
D2 PAM-2: Beta-Arrestin HTS for Positive Allosteric Modulators of the Human D2 Dopamine Receptor: Potentiators; D(2) dopamine receptor (Homo sapiens), P14416; DiscoveRx D2 beta-arrestin cells, luminescence, 90 min; 100% = 57 uM dopamine signal; potentiation, % (concentration not given with the values); actives 0.23% (n = 360,000); in the data active = potentiation above about 50%; inconclusive = mostly about 30% to 49%
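PathHunter beta-arrestin assay in DiscoveRx D2 cells. Compounds were added with an EC20 of dopamine (50 nM final) for 90 min at 37 deg C. Luminescence was read 1 h after detection reagent, with 57 uM dopamine as the EC100 control.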
D2 ag-1: Beta-Arrestin HTS for Positive Allosteric Modulators of the Human D2 Dopamine Receptor: Agonists; D(2) dopamine receptor (Homo sapiens), P14416; DiscoveRx PathHunter D2 beta-arrestin, luminescence, 90 min; 100% = 57 uM dopamine signal; activation, % (test concentration not listed); actives 0.084% (n = 360,000); AID 624465, 2012; in the data active = activation above about 40%; inconclusive = between about 15% and that limit
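Agonist mode: compounds alone added to overnight-plated D2 PathHunter cells for 90 min at 37 C, with 57 uM final dopamine (EC100) defining full response. Beta-arrestin recruitment detected by chemiluminescent reagent, read after 1 h at ambient temperature.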
D2 ag-2: HTS Assay for Allosteric Agonists of the Human D2 Dopamine Receptor: Primary Screen for Agonists. actives 0.53% (n = 340,000). HEK293 T-REx D2 cells, calcium flux agonist mode. activation, % at 2 µM. D(2) dopamine receptor (Homo sapiens), P14416;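 active = activation over 3 SD above normal in the single-dose calcium agonist read, cut at about 30% in these data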
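Calcium-flux readout, 1 cycle/sec over 180 s following compound pin transfer, in inducible HEK293 Trex D2 cells (force-coupled); dopamine controls included. Positive calcium responses during this window marked compounds as potential agonists.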
A number is an active result; i = inactive; ? = inconclusive; nt = no result shown; ! = not active in a repeat. Most compounds without a hit are left out; they make up all but 2.4% or so of the library.

SMILES	D2 PAM-1	D2 antag	D2 PAM-2	D2 ag-1	D2 ag-2
Cc1cc(Cl)ccc1NC(=O)Cn1nnc2sc(-c3ccccc3)cc2c1=O	i	nt	nt	nt	i
Cc1ccc(-n2nc3c(c2NC(=O)c2ccco2)CS(=O)C3)c(C)c1 (stereo not given)	i	33	i	i	i
CC1CCCC(C)N1CCCNC(=O)c1ccc2nc(N3CCOCC3)sc2c1 (stereo not given)	i	nt	i	i	nt
Cc1cc(NC(=O)CCC(=O)N(Cc2ccccc2)C2(C(=O)NC3CCCCC3)CCCC2)no1	i	44	i	i	i
O=C1CN(C(=O)c2ccc(S(=O)(=O)N3CCCC3)cc2)C(c2ccccc2)c2cc(Cl)ccc2N1 (stereo not given)	i	nt	nt	nt	i
CCn1c(SCC(=O)N2c3ccccc3Sc3ccccc32)nnc1-c1ccco1	40	i	i	i	i
CCc1ccc(-c2cc(C)no2)cc1S(=O)(=O)NCCN1CCC(C)CC1	i	i	i	i	i
Cc1cc2nnc(SCC(=O)Nc3ccc(F)c(Cl)c3)n2c2ccccc12	i	nt	nt	nt	i
Cc1nnc(SCC(=O)Nc2nc(-c3ccccc3)cs2)n1N	i	i	i	i	i
S=C(NCC1CCCO1)N1CCN(c2nc(-c3ccccc3)cs2)CC1 (stereo not given)	i	66.6	i	i	i
NS(=O)(=O)c1ccc(CNC(=O)CCSCCC(=O)NCc2ccc(S(N)(=O)=O)cc2)cc1	i	33	i	i	i
O=C1CC(N2CCN(c3ccccc3Cl)CC2)C(=O)N1c1ccccc1 (stereo not given)	i	i	i	i	i
COc1ccccc1NC(=O)CCNS(=O)(=O)c1ccc2c(c1)CCN2C(=O)C1CC1	i	nt	nt	nt	i
COc1cc(S(=O)(=O)NCCc2c(C)[nH]c3ccccc23)c(C)cc1C	i	nt	nt	nt	i
COc1ccc(Oc2nc3c(c(=O)n(C)c(=O)n3C)n2Cc2ccccc2Cl)cc1	i	nt	nt	nt	i
Cc1ccnc2c1ccc1c(C)ccnc12	i	43	i	i	i
O=c1c2ccccc2[nH]c(=S)n1CCN1CCN(Cc2ccccc2)CC1	i	52	i	i	i
CCCCn1c(/N=C/c2ccc(N(C)C)cc2)nc2ccccc21	49	i	i	i	i
COc1ccccc1CNC(=O)c1cc(S(=O)(=O)N2CCCC2)cn1C	i	37	i	i	i
Cc1ccc(S(=O)(=O)Nc2c(O)ccc3ccccc23)cc1	nt	nt	i	56	nt
CSC1=C(C#N)C(c2ccccc2)C(C(C)=O)=C(C)N1 (stereo not given)	i	i	i	i	i
Cc1ccc(C(=O)NCCc2c[nH]c3ccccc23)c(C)c1	i	74	i	i	i
COc1cc2[nH]c(-c3ccc(C)cc3)cc(=O)c2cc1OC	i	84	i	i	i
COC(=O)c1ccc(CSc2nc3c([nH]c4ccccc43)c(=O)n2-c2cccc(Cl)c2)o1	i	nt	nt	nt	i
Cc1ccccc1N(C(=O)c1csnn1)C(C(=O)NC(C)(C)C)c1cccs1 (stereo not given)	i	36	i	i	i
SMILES	D2 PAM-1	D2 antag	D2 PAM-2	D2 ag-1	D2 ag-2
CCCN(C#N)c1nc(NCC)nc(NC(C)C)n1	i	i	i	i	i
Cc1c(C(=O)NCc2cccc(Cl)c2)sc2nc3n(c(=O)c12)CCC3	i	nt	nt	nt	i
Cn1c(N2CCOCC2)c(/C=N/OC(=O)c2ccc(F)cc2)c2ccccc21	i	i	141	?	i
Cc1ccc(S(=O)(=O)N2CCN(C(=O)COC(=O)c3cc([N+](=O)[O-])ccc3NCCO)CC2)c(C)c1	nt	nt	i	i	nt
COc1cc(OC)c2c(C)cc(=O)oc2c1C(CCN1CCOCC1)c1ccc2c(c1)OCO2 (stereo not given)	i	i	i	i	i
Cc1cc(=O)[nH]c2nnc(SCc3cccc(F)c3)n12	i	nt	nt	nt	i
Cc1ccc(-n2nnnc2CN2CCCCC2)cc1	i	37.8	i	i	i
CCn1c(C)c(C(=O)c2ccccc2)c(C#N)c1C(=O)O	i	33	i	i	i
COc1ccc(CNC(=O)c2sc3nc4n(c(=O)c3c2C)CCCCC4)cc1	i	nt	nt	nt	i
COP(=O)(/C=C/c1ccccc1)C(O)c1ccc(F)cc1 (stereo not given)	i	45	i	i	i
COc1ccc(N2CCN(Cc3cc4c(cc3O)CCC4)CC2)cc1	i	i	i	i	i
Cc1cccc(NC(=O)NCCn2c(=O)oc3ccc(C)cc32)c1	i	nt	nt	nt	i
CCOC(=O)c1ccc(N2C(=O)c3[nH]nc(-c4ccccc4)c3C2c2ccc(CC)cc2)cc1 (stereo not given)	i	nt	nt	nt	i
COc1ccc(CNC(=O)Nc2cc(C)cc(C)c2)cc1	i	i	i	i	i
CCOC(=O)Cc1cc(=O)n2[nH]c(C)c(-c3ccc(OC)cc3)c2n1	31	i	i	i	i
Cc1ccc(C(c2sc3nc(-c4ccco4)nn3c2O)N2CCCC2)cc1 (stereo not given)	i	nt	nt	nt	i
CCN(c1ccccc1)S(=O)(=O)c1ccc(NC(=O)c2cc(=O)c3cc(C)c(C)cc3o2)cc1	i	nt	nt	nt	i
Cc1c2ccccc2nc2c(F)c(NC(C)C)c(F)c(F)c12	i	i	i	i	45
CC(=O)Nc1ccccc1C(=O)N1CC(C)OC(C)C1 (stereo not given)	40	i	i	i	i
COc1ccc(CNC(=O)CCc2c(C)nc3c(c2C)c(=O)n(C)c(=O)n3C)cc1	i	nt	nt	nt	i
CCOCCCNCc1ccc(OCCC(C)C)c(OC)c1	i	35.3	i	i	i
CCCN1CCC(NC(=O)Nc2cc(Cl)ccc2OC)CC1	i	84.9	i	i	i
COc1ccc(-n2nc([N+](=O)[O-])c(=NC3CCN(Cc4ccccc4)CC3)n2O)cc1	i	71	i	?	i
O=C(Nc1ccc(Cl)c([N+](=O)[O-])c1)ONC1=NCCCCC1	nt	nt	54	?	nt
O=C1c2ccccc2C(=O)N1CCc1nc(-c2ccccn2)no1	i	nt	i	i	nt
CC1(C)CC(N(Cc2cccs2)C(=O)c2ccco2)CCO1 (stereo not given)	32.5	i	i	i	i
CCOc1ccccc1-n1c(SCC(=O)N2CCCC2)nnc1-c1ccc(O)cc1	31	i	i	i	i
CCc1ccccc1S(=O)(=O)Cc1ccc(C(=O)NCCc2ccc(C)cc2)o1	i	nt	nt	nt	nt
Cc1cccc(C)c1OCC(=O)OCC(=O)c1ccc2c(c1)NC(=O)CO2	i	30.2	i	i	i
Cc1ccc(NC(=O)Cn2c(=O)oc3cc(S(=O)(=O)N4CCCCCC4)ccc32)cc1Cl	i	nt	nt	nt	i
